# An excerpt weighted towards active compounds, which were near 3.6% of everything screened.
# mHTT CaM bind – disrupts binding of mutant huntingtin to calmodulin; inhibition, % at 15 µM; hit rate 3.6% among 190,000; P42858; AlphaScreen His-mHTT/GST-CaM binding, luminescence;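 further: 0% = both proteins with DMSO and 100% = one protein alone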
# Pf apPOL block – Pf-apPOL DNA polymerase inhibition; Recombinant Pf-apPOL, molecular beacon fluorescence, 1.5 h; inhibition, % at 10 µM; hit rate 0.25% among 210,000
# Starred values were filed as active, the others as inactive; / = no result given; ! = not confirmed by another sample. No stated cut-off is given here; in the data, active means inhibition above about 50%; inactive means the rest.
SMILES,mHTT CaM bind,Pf apPOL block
CCCC(=O)NC(c1ccccc1)c1cc(Cl)c2cccnc2c1O (centres undefined),18,0
COc1ccc2c(c1)CN(c1ccc(C)cc1)CO2,53*,0
O=C(O)C1CSC(c2cc(Cl)cc(Cl)c2O)N1 (centres undefined),91*,0
COc1ccccc1C(=O)Nc1nc(-c2ccc(F)cc2)cs1,-10,-4
CCCCOc1ccc(NC(=O)CSc2cccc3cccnc23)cc1,8,1
O=C1C(=Cc2ccc(-c3ccccc3[N+](=O)[O-])o2)C(=O)c2ccccc21,6,-3
Cc1cc2cc(CCNC(=O)c3cccc(C(F)(F)F)c3)c(=O)[nH]c2cc1C,0,-1
CC(C)C[C@@H](CO)N1CCN(CCc2ccccc2)CCC1=O,8,-1
Cc1cccc([C@H]2[C@@H]3C=CC(C)C[C@@H]3C(=O)N2Cc2ccccc2)c1 (some centres undefined),66*,-7
CC(C)(C)C1=CC(=O)c2c(ccc(C(C)(C)C)c2O)C1=O,58*,3
CC(C)c1ccc(N2CC(C(=O)NCc3ccccn3)CC2=O)cc1 (centres undefined),9,-4
COc1ccc(C(=O)N2CCc3c(c(C(=O)NCc4ccccc4)nn3C)C2)cc1,56*,-10
O=C(NCc1csc(C2CCN(S(=O)(=O)c3cccc(Cl)c3)CC2)n1)C1CC1,6,-4
Cc1nccn1-c1ccc(CNC(=O)c2cc(C)n(C)n2)cc1,6,-3
Cn1ccnc1Sc1ccc([N+](=O)[O-])cc1Cl,4,-3
Cc1nc(C)c(-c2csc(Nc3cccc(C(=O)O)c3)n2)s1,19,5
O=S(=O)(NCC#CCN1CCc2ccccc2C1)c1cccs1,-6,0
Cc1ccccc1/C=C1\N=C(c2ccc(Br)cc2)OC1=O,-2,-3
O=C(Nc1sc2c(c1C(=O)NCCN1CCOCC1)CCCC2)c1ccccc1,0,-9
Cc1cc(C)cc(N2C(=O)CSC23C(=O)Nc2ccc(Br)cc23)c1 (centres undefined),56*,-10
COC(=O)c1cccc(NC(=O)N2CC3CC2CC3NC(=O)c2cccs2)c1 (centres undefined),0,0
CCCN(CCC)CCNC(=O)c1nc(-c2cccc(F)c2)n2c1CCCCC2,0,-5
COc1cc(/C=C2\SC(=Nc3ccccc3)NC2=O)cc(OC)c1O,74*,12
CCN(Cc1ccccc1)S(=O)(=O)c1ccccc1Br,-61,-3
CN(C)C1=C(Nc2cccc(Cl)c2)C(=O)c2ccccc2C1=O,57*,-4
SMILES,mHTT CaM bind,Pf apPOL block
CN(C)CCN1C(=O)C2C3c4ccccc4C([N+](=O)[O-])(c4ccccc43)C2C1=O (centres undefined),-3,-2
O=C1OCCN1C(=O)[C@H]1[C@H](c2ccc(F)cc2)C(c2ccc(F)cc2)=NN1c1ccc(Br)cc1,54*,-6
Cc1cc2cc(CNC(=O)c3c(F)cccc3Cl)ccc2n1C,4,-23
COc1ccc(/C=C2\C=C(c3ccccc3)N(c3ccc(O)cc3)C2=O)cc1,59*,2
CCn1cc2c3c(cccc31)CN(C(=O)c1cccc(F)c1)CC2,34,-4
O=C1CSC(c2cn(-c3ccccc3)nc2-c2cc3ccccc3oc2=O)N1Cc1ccco1 (centres undefined),31,2
COCCNC(=O)NC1(c2nc(-c3cnccn3)no2)CCCCC1,-8,6
O=C(O)c1cc(N2C(=O)C3C4c5ccccc5C(c5ccccc54)C3C2=O)ccc1Cl (centres undefined),1,0
O=C(NCCN1CCN(S(=O)(=O)c2ccc(C(F)(F)F)cc2)CC1)c1ccsc1,-9,-4
Cc1ccc(-c2ncccc2CNC(=O)c2cccs2)cc1,-8,-8
COc1ccc(-n2nc(C(C)(C)C)cc2NC(=O)C2CCC2)cc1,1,-5
Clc1ccc2c(c1)Nc1ccccc1S2,40,/
NS(=O)(=O)c1ccc(C(=O)Nc2ccc(Nc3ccc(-n4cccn4)nn3)cc2)cc1,95*,-8
COc1ccccc1C1C2=C(CCCC2=O)Nc2nc(-c3cccc(C)c3)nn21 (centres undefined),6,-2
COc1cccc(CC(=O)N2CCc3c(c(C(=O)NCc4cccc(C)c4)nn3C)C2)c1,54*,-4
O=C(CN1C(=O)CCC1=O)NCC1COC2(CCCCC2)O1 (centres undefined),-2,2
CCOC(=O)c1cnc2nc(C)ccc2c1Nc1cccc(Cl)c1,63*,-13
CN(N)c1nc(N2CCCCC2)nc(N2CCCCC2)n1,-2,6
Cc1ccccc1CC(=O)NC1CCc2[nH]c3c(C)cccc3c2C1 (centres undefined),29,13
COCCN=C1Nc2ccccc2NC12CCCN(C(=O)Nc1cc(F)cc(F)c1)C2 (centres undefined),100*,-2
O=C(Nc1ccccc1[N+](=O)[O-])c1ccc(Cl)c(S(=O)(=O)NC2CCCC2)c1,28,-7
CCCCS(=O)(=O)N1CCCC(c2nnc(-c3ccc4c(c3)OCO4)o2)C1 (centres undefined),-19,-9
O=C(c1cc(F)c(F)cc1Cl)N1CCN(c2c(Cl)cccc2[N+](=O)[O-])CC1,20,6
CCNC(=O)C1CCN(c2nc3ccc(-c4cccc(OC)c4)nc3s2)CC1,15,-3
Cc1cccc(N2CCN(C(=O)c3ccc(N4CCNC(c5ccccc5)C4)nc3)CC2)c1 (centres undefined),65*,-4
SMILES,mHTT CaM bind,Pf apPOL block
O=C(c1ccccc1Br)N1CCN(c2cccc(Cl)c2)CC1,64*!,3
CCCc1nc2cccnc2n1C1CCN(C(=O)Nc2ccc3c(c2)CCC3)C1 (centres undefined),26,0
Cc1cc(C2CCCN2C(=O)c2c(Br)cnn2C)no1 (centres undefined),-7,-9
CC(C)C1C(=O)N(Cc2cn(CCC3OCCCO3)nn2)CCS(=O)(=O)N1Cc1ccc(-c2ccccc2)cc1 (centres undefined),56*,-15
Cc1ccc(-c2ccc(CN3C(CC(C)C)C(=O)N(Cc4cn(Cc5ccco5)nn4)CCS3(=O)=O)cc2)cc1 (centres undefined),38,-5
Cc1ccc(C)c(CN2C(=O)NC3(CCN(C(=O)c4ccccc4Cl)CC3)C2=O)c1,4,-6
O=C(Nc1cc(Br)cc2cccnc12)c1ccccc1Br,-4,-5
CCOCC(=O)NCCN1CCN(S(C)(=O)=O)CC1,-7,-3
O=C1CCN(CCc2ccccc2)CCN1[C@H](COc1ccccc1)Cc1ccccc1,98*,-4
O=C(Nc1ccc(OCc2ccccc2)cc1)N1c2ccccc2Sc2ccccc21,-2,-4
N#Cc1c(SCC(=O)Nc2nncs2)sc2c(O)cc(=O)[nH]c12,54*,/
COc1ccccc1CNC(=O)C1c2ccccc2CC(=O)N1Cc1ccccc1 (centres undefined),100*,1
O=C1c2ccccc2C(=O)c2c1cccc2S(=O)(=O)Nc1ccc(Cl)cc1,70*,-3
COc1cccc2c1OC1(CCC(C)CC1)N1N=C(c3cccs3)CC21 (centres undefined),36,-15
CC1(C)C2CCC1(C)C(OCC(O)CN1CCN(c3cccc(C(F)(F)F)c3)CC1)C2 (centres undefined),93*,-5
COc1ccccc1CN1Cc2cccc3c2[C@@H](CC1=O)[C@H](O)[C@H](O)C3,-2,-3
CN(C)c1ccc(NC(=O)c2c(F)c(F)c(F)c(F)c2F)cc1,4,-1
